Results: PubChem BioAssay (Tox21)
Inconclusive results are not listed. Calls of active or inactive are those of the source. Unless noted, calls follow the shape of the dose curve; as a rule, active = well fitted curve in the direction sought with a large enough effect in the repeat runs; inconclusive = weak or mixed curves; inactive = no such curve, though single readings can be large; an effect the other way counts as inactive or inconclusive.

Tests used:
[1] = qHTS assay to identify small molecule agonists of the hypoxia (HIF-1) signaling pathway - cell viability counter screen (AID 1224844; calls by dose curve; also: nearly all actives have a fitted effect of over 50% in size)
Summary of the method: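 Viability counter screen: HRE-bla ME-180 cells plated 5 hrs before compound addition, treated 17 hrs at 37C and 5% CO2, then CellTiter-Glo added after the FRET reporter read; luminescence after 30 min.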

[2] = qHTS assay to identify small molecule agonists of H2AX (AID 1224845; active = well fitted activation curve with a large enough effect in the signal ratio in the repeat runs, not every such curve was filed as active; the % refers to the signal ratio)
Summary of the method: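 Wild-type CHO-K1 cells, plated overnight, exposed 3hr at 37C to 15 concentrations (0.76% DMSO final). Lysed, then HTRF anti-pH2AX (S139) cryptate and anti-H2AX-d2 antibodies, 24 hr room temperature; 665/620 nm emission read.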

[3] = qHTS assay to identify small molecule agonists of the hypoxia (HIF-1) signaling pathway (AID 1224846; active = well fitted activation curve with a large enough effect in the signal ratio in the repeat runs, not every such curve was filed as active; the % refers to the signal ratio)
Summary of the method: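 Agonist mode reporter screen. ME-180 cells stably expressing bla under HRE control received test compounds in DMSO for 17 hrs (37C, 5% CO2), and beta-lactamase activity was then detected with the CCF4-AM FRET substrate.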

[4] = qHTS assay to identify small molecule agonists of H2AX - cell viability counter screen (AID 1224847; calls by dose curve; also: top concentration of the series differs between compounds; nearly all actives have a fitted effect of over 30% in size)
Summary of the method: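 Compounds tested at 15 concentrations were incubated 3 hr at 37C with wild-type CHO-K1 cells; cellular ATP-based luminescence (CellTiter-Glo) indicated viability.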

[5] = qHTS assay to identify small molecule agonists of the estrogen related receptor (ERR) signaling pathway from Tox21 library (AID 1224849; calls by dose curve; also: nearly all actives have a fitted effect of over 15% in size); settings: ERR reporter cell line, ONE-Glo luciferase, 18 h
Summary of the method: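 Quantitative HTS in agonist format: NTP ERR cell line, compounds transferred in DMSO after 6 h plating, 18 h incubation at 37 C, ONE-Glo luminescence endpoint.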

[6] = qHTS RealTime-Glo MT Cell Viability Assay in HEK293 cells - 32 hour (AID 1224868); also: nearly all actives have a fitted effect of over 50% in size; also: potency is read from the fitted curve at half-maximal effect; as to activity change, negative = cytotoxic: top concentration of the series differs between compounds
Summary of the method: (§1)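 Luminescence generated by NanoLuc from substrate produced by living HEK293 cells served as the viability signal. Each value reflects the reading at its stated time point during continuous 40 h compound exposure at 37 C.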

[7] = A CellTox Green Cytotoxicity Assay to monitor cytotoxicity in HEK293 cells - 0 hour (AID 1224869); also: nearly all actives have a fitted effect of over 50% in size
Summary of the method: (§2)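 Dead-cell fluorescence measured kinetically: asymmetric cyanine dye, HEK293, 600 cells/well, 5 h settle, 23 nL cpd/DMSO, 37 C, reads 0–40 h every 8 h.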

[8] = A CellTox Green Cytotoxicity Assay to monitor cytotoxicity in HEK293 cells - 40 hour (AID 1224871); also: nearly all actives have a fitted effect of over 45% in size; also: potency is read from the fitted curve at half-maximal effect
Summary of the method: as §2

[9] = qHTS RealTime-Glo MT Cell Viability Assay in HEK293 cells - 16 hour (AID 1224872); also: nearly all actives have a fitted effect of over 50% in size; also: potency is read from the fitted curve at half-maximal effect; as to activity change, negative = cytotoxicity: top concentration of the series differs between compounds
Summary of the method: as §1

[10] = qHTS RealTime-Glo MT Cell Viability Assay in HEK293 cells - 40 hour (AID 1224874); settings: RealTime-Glo luminescence; max response: stronger effect = lower value; also: nearly all actives have a fitted effect of over 50% in size; also: potency is read from the fitted curve at half-maximal effect
Summary of the method: (§3)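 600 HEK293 cells per well, dispensed already mixed with RealTime-Glo MT reagents. Compound dosing came 5 h later. The same wells were read for luminescence at 0, 8, 16, 24, 32 and 40 h of exposure at 37 C.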

[11] = A CellTox Green Cytotoxicity Assay to monitor cytotoxicity in HEK293 cells - 24 hour (AID 1224875); also: nearly all actives have a fitted effect of over 45% in size; also: potency is read from the fitted curve at half-maximal effect
Summary of the method: as §2

[12] = A CellTox Green Cytotoxicity Assay to monitor cytotoxicity in HepG2 cells - 16 hour (AID 1224876); also: nearly all actives have a fitted effect of over 45% in size
Summary of the method: (§4)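 First, HepG2 cells (600/well) mixed with reagent were plated; second, after 5 h at 37 C they received compounds via pintool; third, fluorescence was measured at 0 h through 40 h at 8 h intervals.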

[13] = qHTS RealTime-Glo MT Cell Viability Assay in HepG2 cells - 32 hour (AID 1224877); also: nearly all actives have a fitted effect of over 55% in size
Summary of the method: (§5)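 Tox21 10K library screened in qHTS format on HepG2 cells carrying RealTime-Glo reagents. Compounds were added after a 5 h preincubation, and the luminescent signal from continuous culture was measured repeatedly during 40 h treatment.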

[14] = A CellTox Green Cytotoxicity Assay to monitor cytotoxicity in HepG2 cells - 24 hour (AID 1224878); also: nearly all actives have a fitted effect of over 45% in size; also: potency is read from the fitted curve at half-maximal effect
Summary of the method: as §4

[15] = A CellTox Green Cytotoxicity Assay to monitor cytotoxicity in HepG2 cells - 40 hour (AID 1224879); also: nearly all actives have a fitted effect of over 40% in size
Summary of the method: as §4

[16] = qHTS RealTime-Glo MT Cell Viability Assay in HEK293 cells - 0 hour (AID 1224880)
Summary of the method: as §3

[17] = qHTS assay to identify small molecule antagonists of the estrogen related receptor (ERR) signaling pathway from Tox21 library (AID 1224848); also: nearly all actives have a fitted effect of over 50% in size
Summary of the method: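 Quantitative high-throughput format: ERR reporter cells (2,000/well) pre-incubated 6 h, treated 18 h at 37 C with compounds in DMSO alongside positive and negative controls, then read by ONE-Glo luminescence.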

[18] = qHTS RealTime-Glo MT Cell Viability Assay in HepG2 cells - 40 hour (AID 1224870); also: nearly all actives have a fitted effect of over 50% in size
Summary of the method: (§6)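 HepG2 cells (600/well) mixed with RealTime-Glo MT reagent, settled 5 h at 37 C/5% CO2 before compound addition. Nonlytic NanoLuc luminescence from viable-cell prosubstrate reduction read repeatedly during 40 h treatment at 37 C.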

[19] = qHTS RealTime-Glo MT Cell Viability Assay in HepG2 cells - 8 hour (AID 1224873); also: nearly all actives have a fitted effect of over 55% in size
Summary of the method: as §6

[20] = qHTS RealTime-Glo MT Cell Viability Assay in HepG2 cells - 24 hour (AID 1224867); also: nearly all actives have a fitted effect of over 50% in size
Summary of the method: as §5
% is scaled to controls: 0 for no effect and ±100 for the full control effect.

CN(C)Cc1cc(C(C)(C)C)c(O)c(C(C)(C)C)c1
inactive: Potency [1] | Potency [2] | Potency [3] | Potency [4] | activity change, positive = activation ([5]; at 92.4 µM (top of the series)) -28.5% | Potency [6] | Potency [7] | Potency [8] | Potency [9] | max response [10] -1.74% | Potency [11] | Potency [12] | Potency [13] | Potency [14] | Potency [15] | Potency [16]

CCCCCCCC/C=C\CCCCCCCCN
inactive: Potency [1] | Potency [2] | Potency [3] | Potency [4] | Potency [17] | activity change, positive = activation ([5]; at 42.5 µM (top of the series)) -2.95% | Potency [7]
active: Potency [6] 23.9 µM | Potency [8] 23.9 µM | Potency [9] 21.3 µM | Potency [11] 21.3 µM

O=C(O)CCN(C1(C(=O)NO)CCCC1)S(=O)(=O)c1ccc(Oc2ccc(F)cc2)cc1
inactive: Potency [1] | Potency [2] | Potency [3] | Potency [4] | Potency [17] | activity change, positive = activation ([5]; at 92.4 µM (top of the series)) 4.9% | Potency [6] | Potency [7] | Potency [18] | Potency [9] | Potency [19] | max response [10] 9.57% | Potency [11] | Potency [12] | Potency [13] | Potency [14] | Potency [15] | Potency [16]

CCCCCc1ccc(Cl)cc1
inactive: Potency [1] | Potency [2] | Potency [3] | Potency [4] | Potency [17] | activity change, positive = activation ([5]; at 92.4 µM (top of the series)) -14.2% | Potency [7] | Potency [18] | Potency [8] | Potency [19] | Potency [11] | Potency [12] | Potency [13] | Potency [14] | Potency [15] | Potency [16]
active: Potency [6] 15.5 µM | Potency [10] 15.5 µM

CCCCCCCC
inactive: Potency [1] | Potency [2] | Potency [3] | Potency [4] | Potency [17] | activity change, positive = activation ([5]; at 92.4 µM (top of the series)) 4.82% | Potency [20] | Potency [6] | Potency [7] | Potency [18] | Potency [8] | Potency [9] | Potency [19] | max response [10] -2.45% | Potency [11] | Potency [12] | Potency [13] | Potency [14] | Potency [15] | Potency [16]

O=C(/C=C/c1ccccc1)OC/C=C/c1ccccc1
inactive: Potency [1] | Potency [2] | Potency [3] | Potency [4] | Potency [17] | activity change, positive = activation ([5]; at 92.4 µM (top of the series)) 3.92% | Potency [20] | Potency [6] | Potency [7] | Potency [18] | Potency [8] | Potency [9] | Potency [19] | max response [10] -1.97% | Potency [12] | Potency [13] | Potency [14] | Potency [15] | Potency [16]

CC(C)CCCCCOC(=O)CCS
inactive: Potency [1] | Potency [2] | Potency [3] | Potency [4] | Potency [17] | activity change, positive = activation ([5]; at 92.4 µM (top of the series)) 3.69% | Potency [20] | Potency [6] | Potency [7] | Potency [8] | Potency [9] | Potency [19] | max response [10] 0.648% | Potency [11] | Potency [13] | Potency [14] | Potency [15] | Potency [16]

Cc1c(N)cccc1C(F)(F)F
inactive: Potency [1] | Potency [2] | Potency [3] | Potency [4] | Potency [17] | activity change, positive = activation ([5]; at 42.5 µM (top of the series)) 6.86% | Potency [20] | Potency [6] | Potency [7] | Potency [18] | Potency [8] | Potency [9] | Potency [19] | max response [10] -0.691% | Potency [11] | Potency [12] | Potency [13] | Potency [14] | Potency [16]

S=c1nccc[nH]1
inactive: Potency [1] | Potency [2] | Potency [3] | Potency [4] | Potency [17] | activity change, positive = activation ([5]; at 92.4 µM (top of the series)) -6.52% | Potency [20] | Potency [6] | Potency [7] | Potency [9] | Potency [19] | max response [10] 13.6% | Potency [11] | Potency [12] | Potency [13] | Potency [14] | Potency [15]

CC(C)Cn1cnc2c(N)nc3ccccc3c21
inactive: activity change, negative = cytotoxicity [1] 18.6% [at 15.8 µM] | activation (H2AX phosphorylation) [2] -2.05% [at 31.6 µM] | activation [3] 0.447% [at 15.8 µM] | activity change, negative = cytotoxicity [4] 1.2% [at 31.6 µM] | activity, negative = inhibition [17] -22% [at 19 µM] | activity change, positive = activation ([5]; at 19 µM (top of the series)) -11.2% | activity change, negative = cytotoxicity [20] 0.631% [at 15.8 µM] | cytotoxicity [7] 4.66% [at 15.8 µM] | activity change, negative = cytotoxic [18] 1.75% [at 15.8 µM] | cytotoxicity increase [8] 1.7% [at 15.8 µM] | activity change [11] 3.75% [at 15.8 µM, stronger effect = higher value] | cytotoxicity increase [12] -13.4% [at 15.8 µM] | activity change, negative = cytotoxic [13] -0.3% [at 15.8 µM] | cytotoxicity [14] -13.9% [at 15.8 µM] | cytotoxicity increase [15] -14.5% [at 15.8 µM] | activity change, negative = cytotoxicity [16] -0.941% [at 15.8 µM]

CCCCCCOC(=O)C(C)CC (stereo unspecified)
inactive: Potency [1] | Potency [2] | Potency [3] | Potency [4] | Potency [17] | activity change, positive = activation ([5]; at 92.4 µM (top of the series)) 0.0288% | Potency [20] | Potency [6] | Potency [7] | Potency [18] | Potency [8] | Potency [9] | Potency [19] | max response [10] -1.46% | Potency [11] | Potency [13] | Potency [14] | Potency [15] | Potency [16]

COc1cc(C)ccc1O
inactive: Potency [1] | Potency [2] | Potency [3] | Potency [4] | Potency [17] | activity change, positive = activation ([5]; at 92.4 µM (top of the series)) 5.96% | Potency [20] | Potency [6] | Potency [7] | Potency [18] | Potency [9] | Potency [19] | max response [10] 3.04% | Potency [11] | Potency [12] | Potency [13] | Potency [14] | Potency [15] | Potency [16]

CN(C)CCN1CCN(c2cccc(Cl)c2)C1=O
inactive: Potency [1] | Potency [2] | Potency [3] | Potency [4] | Potency [20] | Potency [7] | Potency [18] | Potency [8] | Potency [19] | Potency [11] | Potency [12] | Potency [13] | Potency [14] | Potency [16]

CCCCNS(=O)(=O)c1ccc(C)cc1
active: Potency [14] 6.16 µM
inactive: Potency [1] | Potency [2] | Potency [3] | Potency [4] | Potency [20] | Potency [6] | Potency [7] | Potency [18] | Potency [8] | Potency [9] | Potency [19] | max response [10] -16.6% | Potency [11] | Potency [12] | Potency [13] | Potency [16]
